A selection: hits, their analogues and other compounds. The true share with any hit is near 2.6%.
PHOSPHO1 block – inhibitors of human PHOSPHO1 phosphatase; recombinant PHOSPHO1, absorbance phosphatase assay; inhibition, % at 13.3 µM; actives 1.1% (n = 290,000); AID 1565; in the data active = inhibition above about 60%
eIF4H FP inh – inhibitors of RNA binding by human eIF4H; Q15056; eIF4H fluorescence polarization binding assay; actives 0.94% (n = 290,000); AID 2012; inhibition, % at 35 µM;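 also: calls also rest on retests at 20 µM and on dose response follow-up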
MLLE-PAM2 inh – blocks PAM2 peptide binding to the PABP1 MLLE domain | actives 0.36% (n = 360,000) | GST-MLLE / FITC-PAM2 fluorescence polarization | P11940 | inhibition, % at 20 µM; in the data active = inhibition above about 35%, passing the limit was not always enough;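 also: plate controls were DMSO wells with GST-MLLE for no effect and wells lacking GST-MLLE protein for full effect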
A3A deaminase – inhibitors of human APOBEC3A DNA deaminase | P31941 | recombinant A3A, FAM/TAMRA ssDNA deamination fluorescence | inhibition, % at 20 µM | actives 0.41% (n = 330,000);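 active = at least 40% inhibition at 20 µM here, with at most 30% in a related deaminase screen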;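 also: plate controls were A3A with DMSO for no effect and wells lacking A3A enzyme for full effect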
A3G deaminase – inhibitors of human APOBEC3G DNA deaminase. Q9HC16. actives 0.28% (n = 330,000). inhibition, % at 20 µM. AID 493012. recombinant A3G, ssDNA deamination FAM/TAMRA fluorescence;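 active = inhibition of at least 40% at 20 µM, with no more than 30% in the related APOBEC3A deaminase screen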;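 also: plate controls were DMSO wells with A3G for no effect and wells lacking A3G enzyme for full effect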
Target sequence (Q9HC16 whole entry, looked up): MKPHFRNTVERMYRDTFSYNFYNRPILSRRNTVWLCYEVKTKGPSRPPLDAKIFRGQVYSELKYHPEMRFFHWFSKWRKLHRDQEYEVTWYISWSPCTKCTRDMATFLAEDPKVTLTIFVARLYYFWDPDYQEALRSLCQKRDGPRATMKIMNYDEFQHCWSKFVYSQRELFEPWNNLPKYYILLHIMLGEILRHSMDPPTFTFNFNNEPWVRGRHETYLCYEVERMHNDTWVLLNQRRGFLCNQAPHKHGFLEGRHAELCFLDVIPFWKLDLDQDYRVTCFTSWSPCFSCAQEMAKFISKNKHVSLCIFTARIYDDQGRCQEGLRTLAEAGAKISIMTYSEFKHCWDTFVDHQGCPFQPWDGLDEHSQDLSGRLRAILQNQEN
PABP FP inh – blocks human PABP binding to poly(A) RNA; fluorescence polarization; AID 2014; actives 1% (n = 290,000); calls only at 35 µM;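 also: calls also rest on retests at 20 µM and on dose response follow-up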
Active calls of the source: *; i = inactive; u = inconclusive; x = no result shown; + = active, no number; ! = repeats disagree. Unless noted, no rule for the calls is given here.

SMILES | PHOSPHO1 block | eIF4H FP inh | MLLE-PAM2 inh | A3A deaminase | A3G deaminase | PABP FP inh
CN(C)c1ccc2c(c1)N=C(c1ccco1)OP2(=S)N1CCOCC1 (stereo not drawn) | 90* | 15 | 36 | -1 | 18 | i
Nc1c(C(=O)NCc2ccco2)c2nc3ccccc3nc2n1CCN1CCCCC1 | 7 | 72* | -48 | 7 | 10 | +
COc1cccc(-c2sc3ccccc3c2-c2ccc(OCCN3CCOCC3)cc2)c1 | x | x | 3 | -3 | -6 | x
CCn1nc(-c2ccccc2)nc2c(=O)n(C)c(=O)nc1-2 | 9 | u | -1 | -4 | -7 | i
O=C(c1cccnc1)N1Cc2ccccc2-n2nncc2C1 | x | x | 3 | x | x | x
O=c1[nH]c(=S)n(C2CC2)c(O)c1C=Nc1ccc2c(c1)OCO2 | 27 | 68* | 6 | -2 | -2 | i
N#CCCn1cc(C(=O)Nc2ccccc2Br)c(-c2ccc([N+](=O)[O-])cc2)n1 | 12 | -14 | -11 | 1 | 2 | i
O=c1[nH]c(=S)n(Cc2ccco2)c(O)c1C=NCc1cccs1 | 95* | 53* | 21 | 11 | 9 | +
CCOC(=O)C(O)(c1cn(C)c2ccccc12)C(F)(F)F (stereo not drawn) | 2 | -1 | 10 | 1 | 0 | i
Cc1nc2c(=O)n(C)c(=O)nc-2n(C)n1 | 68* | 5 | 8 | 2 | -3 | i
Cc1cccc(C)c1-n1nnnc1C(c1cccc2ccccc12)N1CCC2(CC1)C(=O)NCN2c1ccccc1 (stereo not drawn) | x | x | 4 | x | x | x
Cc1ccccc1NC1(C#N)CCCCC1 | -21 | -1 | 7 | 4 | -6 | i
CN(C)CCCN=Cc1c(O)n(CCc2ccccc2)c(=O)[nH]c1=O | 0 | 96* | -86 | 0 | -3 | i
O=C(O)CCC(=O)NCCC1=c2ccccc2=N/C1=C\c1c(O)n(Cc2ccc(F)cc2)c(=S)[nH]c1=O | 97* | 34 | -15 | 1 | -6 | i
COc1ccc(CCNCc2cc(OC)cc(OC)c2)cc1 | x | x | -9 | x | x | x
Cc1cc([N+](=O)[O-])c(Cl)cc1NC(=O)C(C)C | 2 | 13 | -1 | -3 | -5 | i
CCCCn1c(O)c(C(CC)=Nc2ccc(C(=O)O)cc2)c(=O)[nH]c1=O | 14 | 62* | -3 | 2 | 0 | i
O=C1NC(=S)N(c2ccc(Cl)cc2)C(=O)/C1=C/N1CCN(C(=O)c2ccco2)CC1 | 14 | 79 | -114 | 0 | -4 | +
O=C1C(=O)c2ccccc2-c2ccccc21 | 100* | 4 | 3 | 0 | -1 | i
COc1cc2c(cc1OC)C(c1c(O)n(CCc3ccccc3)c(=S)[nH]c1=O)NCC2 (stereo not drawn) | 48 | u | x | -6 | -10 | +
CC(C)N1C(=O)CC2(CC[N+](C)(CCOC(=O)C(O)(c3ccccc3)c3ccccc3)CC2)C1=O (stereo not drawn) | 54 | 1.2* | -107 | 40 | 18 | +
CN1CCN(c2c[nH]c(=O)[nH]c2=O)CC1 | 6 | -2 | 2 | -4 | -4 | i
CCCCCCC(C)(C)c1ccc([C@@H]2C[C@H](O)CC[C@H]2CCCO)c(O)c1 | x | x | 9 | 0 | -6 | x
C=CCn1c(O)c(/C=C2\C=Nc3ccccc32)c(=O)[nH]c1=O | 12 | u | -44 | -4 | -12 | +
O=c1[nH]c2ccccc2n1C1CCN(C(c2nnnn2C2CCCCC2)C2CC2)CC1 (stereo not drawn) | x | x | -7 | x | x | x
SMILES | PHOSPHO1 block | eIF4H FP inh | MLLE-PAM2 inh | A3A deaminase | A3G deaminase | PABP FP inh
Nc1ccccc1C(=O)OCc1ccc([N+](=O)[O-])cc1 | 8 | 7 | 9 | -2 | -10 | i
COC(=O)C1=C(C(=O)OC)SC2(S1)C(C(=O)OC)=C(C(=O)OC)Sc1c2ssc1=O | x | x | 22 | x | x | x
O=C1NC(=S)N(c2ccc(F)cc2)C(=O)/C1=C\c1ccoc1 | 14 | u | -79 | x | x | i
COc1ccc(N2C(=O)CC(=O)NC2=O)cc1 | 14 | u | -5 | 3 | 0 | +
Oc1c(Br)c(Br)c(Br)c(Br)c1Br | x | x | -5 | 2 | -10 | x
COc1ccc(C(=O)C2CCCN(Cc3cccc(C)n3)C2)c(OC)c1 (stereo not drawn) | 28 | 92* | -6 | -4 | -5 | +
CCN(CC)c1ccc(N=Cc2c(O)n(Cc3ccco3)c(=O)[nH]c2=O)cc1 | 8 | u | -51 | -1 | -3 | u
COc1cc2c(cc1O)CC1c3c(cc(O)c(OC)c3-2)CCN1C (stereo not drawn) | 22 | 81*! | 7 | 25 | -5 | +!
NC(=O)c1ccc(N=Cc2c(O)n(Cc3ccco3)c(=O)[nH]c2=O)cc1 | 28 | 55 | -4 | 20 | 10 | +
Cn1cc(NC(=O)CCl)cn1 | 42 | 1.5* | 7 | -1 | -5 | i
C[C@]12CC[C@H]3[C@@H](CCC4=CC(=O)CC[C@@H]43)[C@@H]1CC[C@@H]2O | x | x | 6 | -1 | -1 | x
Nc1cncc(C(=O)O)c1 | 6 | 53*! | 12 | -3 | -7 | i
Nc1ccc(C2(c3ccc(N)cc3)CN3CCC2CC3)cc1 | 23 | -12 | 1 | -1 | -4 | i
CCOC(=O)C1(CCOc2ccccc2)CCN(C2Cc3ccccc3C2)CC1 | 41 | -12 | 13 | -3 | -10 | i
CN1CC=C2C(C#N)=C(N)C(C#N)(C#N)C(c3ccncc3)C2C1 (stereo not drawn) | 20 | 122* | 96 | 0 | -1 | +
c1cc2c(cc1N1CCOCC1)CNCc1cnnn1-2 | x | x | -12 | x | x | x
C[C@]12CC[C@@H]3c4ccc(O)c(O)c4CC[C@H]3[C@@H]1CC[C@@H]2O | 36 | 1 | 34 | -1 | 64* | i
Cc1cccc(-n2c(C)nc3ccccc3c2=O)c1C | 16 | -1 | 8 | 3 | -8 | +
CC(=NCc1ccco1)c1c(O)n(-c2ccc(C)cc2)c(=O)[nH]c1=O | -6 | -9 | -15 | -3 | -4 | i
CCCCC(=O)N/N=C/c1c(O)n(CC)c(=S)[nH]c1=O | 10 | 56* | -7 | -5 | -9 | i
CCCc1nc2ccccc2c(=O)n1-c1ccc(O)cc1 | 63* | 5 | 10 | -2 | -8 | i
CN1C(=O)N(C)C(=O)C(NS(=O)(=O)c2ccc(N)cc2)(c2ccccc2)C1=O | x | x | -5 | x | x | x
CC[C@@H](CO)NC(=O)[C@@H]1C=C2c3cccc4c3c(cn4C)C[C@H]2N(C)C1 | -11 | u | 75*! | 5 | 6 | u

Screens from PubChem BioAssay.
